Six1-Eya2 blk = Six1/Eya2 interaction inhibition; Q15475+O00167; AlphaScreen GST-Six1/His-Eya2 binding, biochemical; stronger effect = lower value; activity change, % (test concentration not listed); 360,000 tested, 0.56% active; AID 651725
Target sequence (O00167 whole entry, looked up): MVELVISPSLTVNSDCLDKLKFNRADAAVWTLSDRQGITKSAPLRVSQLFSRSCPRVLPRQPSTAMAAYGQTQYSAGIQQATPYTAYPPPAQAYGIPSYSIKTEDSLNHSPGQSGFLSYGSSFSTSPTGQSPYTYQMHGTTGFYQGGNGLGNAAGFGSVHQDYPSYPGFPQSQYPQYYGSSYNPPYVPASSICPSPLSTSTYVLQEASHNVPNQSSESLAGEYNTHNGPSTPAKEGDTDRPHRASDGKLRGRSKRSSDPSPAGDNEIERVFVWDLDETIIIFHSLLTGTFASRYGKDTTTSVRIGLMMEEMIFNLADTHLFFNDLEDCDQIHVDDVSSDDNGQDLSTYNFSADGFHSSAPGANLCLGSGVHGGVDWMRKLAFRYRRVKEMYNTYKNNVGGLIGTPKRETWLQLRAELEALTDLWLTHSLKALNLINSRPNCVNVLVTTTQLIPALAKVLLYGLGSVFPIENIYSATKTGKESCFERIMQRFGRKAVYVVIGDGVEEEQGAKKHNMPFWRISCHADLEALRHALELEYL
Target sequence (Q15475 whole entry, looked up): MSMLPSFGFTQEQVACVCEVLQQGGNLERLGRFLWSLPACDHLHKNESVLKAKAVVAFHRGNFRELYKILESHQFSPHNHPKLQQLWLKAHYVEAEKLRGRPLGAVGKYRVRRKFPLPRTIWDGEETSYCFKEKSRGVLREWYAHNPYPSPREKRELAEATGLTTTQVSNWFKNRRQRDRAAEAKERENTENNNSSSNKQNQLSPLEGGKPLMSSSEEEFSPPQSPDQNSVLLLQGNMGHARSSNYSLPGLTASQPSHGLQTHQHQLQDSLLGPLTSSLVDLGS
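Compounds are tested against tagged Six1 and Eya2 proteins bridged by glutathione donor and nickel acceptor beads; after a one-hour incubation at 37 °C without light, AlphaScreen emission is recorded.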
CtBP-E1A blk = CtBP/E1A binding inhibition. AlphaScreen GST-E1A/His-CtBP binding, 1536-well; stronger effect = lower value. activity change, % (test concentration not listed). 340,000 tested, 0.49% active
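Homogeneous bead-based format: GST-tagged E1A captured on glutathione donor beads, His-tagged CtBP on nickel acceptor beads; compounds precede bead addition by 2 h at 37 °C.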
pAkt inh = Akt phosphorylation inhibition; 360,000 tested, 0.32% active; Neuro2A IGF-stimulated pAkt S473 HTRF, 20 min; stronger effect = lower value; activity change, % for hits at 50 µM; in the data active = activity change below about -80%; inconclusive = mostly about -51% to -80%
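Neuro2A cells in DMEM with 0.5% FBS, overnight at 37 deg C, given compound at single 50 µM final, then IGF (6 nM final) for 20 min at 37 deg C. Lysed; phospho-Akt Ser473 by HTRF after 24 h, 665/615 ratio.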
CCT chaperon mod = changes cytosolic chaperonin activity | purified chaperonin ATPase assay, HTRF ADP detection, 30 min | 360,000 tested, 0.3% active | activity change, % (no concentration beside the values), hits read low | AID 651819; in the data active = activity change below about -30%
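We incubate TRiC, 40 or 20 nM final, with library compounds at 76 uM and 10 uM ATP for 30 min at 37 °C. ADP formed is detected with Transcreener HTRF reagents after 30 min at room temperature.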
Large screens that a line does not name were inactive. In the library only some 1.3% were active in any assay of this set; here they are far more common. Cut-off read from the data, not from the text of the source, unless noted: active = activity change below about -65%; inconclusive = mostly about -30% to -63%; inactive = weaker than that.

Oc1c(CN2CCOCC2)cc(COCc2ccccc2)c2cccnc12	Six1-Eya2 blk -92, CtBP-E1A blk -88
c1ccc(-c2ccccn2)nc1	none
CCN=C1SC(CC(=O)NC(N)=O)C(=O)N1CC (stereo not given)	pAkt inh -106%
COc1nc(-c2ccccc2)ccc1-c1noc(-c2cccnc2)n1	none
COc1cc(NC(=O)C[n+]2ccc(C(=O)c3ccccc3)cc2)cc(OC)c1	none
COc1ccc(CNc2nc(=S)[nH]c3cc(OC)c(OC)cc23)cc1	Six1-Eya2 blk -81.6 (no result: CtBP-E1A blk)
CCCCNC(=S)NCc1ccc2[nH]c(C)cc2c1	none
O=C(CSc1ccc2c(c1)OCCO2)NCCN1C(=O)CSC1=O	pAkt inh -109%
Cn1c(=O)c2cc(S(=O)(=O)NCCC(=O)N3CC=C(c4ccccc4)CC3)ccc2n(C)c1=O	Six1-Eya2 blk inconclusive, CtBP-E1A blk -86
Nc1c(Cl)ncnc1N/N=C/c1ccc2ccccc2n1	Six1-Eya2 blk -80.4, CtBP-E1A blk -79.5
CCOc1cc(/C=N/NC(=O)CN(CCc2ccccc2)S(=O)(=O)c2ccc(NC(C)=O)cc2)ccc1O	Six1-Eya2 blk -75
Cc1cccc(C(C)(C)C)c1OCCCCN1CCCC1	CCT chaperon mod -59
COc1cc(C(=O)N2CCCCC2c2cc(C(=O)NC(C)C)no2)cc(OC)c1C (stereo not given)	none
COc1ccc(NS(=O)(=O)c2ccc(C)c(C(=O)NCC(c3ccco3)N3CCCCC3)c2)cc1 (stereo not given)	none
COc1ccc(S(=O)(=O)N2CCN(C(=O)NC3CCCCC3)CC2)cc1OC	pAkt inh -106%
COc1cc2[nH]c(=S)nc(NCc3cccnc3)c2cc1OC	Six1-Eya2 blk -69.1, CtBP-E1A blk -81.6
Cc1ccc(NCc2ccco2)cc1C	none
CC(=O)N1CCN(S(=O)(=O)c2cccc(C(=O)Nc3ccc(OC(F)F)cc3)c2)CC1	CCT chaperon mod -39
CCC(=O)Nc1ccccc1C(=O)OCc1ccc(C(=O)c2ccccc2)cc1	none
Cc1ccc(S(=O)(=O)N2CCCC(C(=O)O)C2)s1 (stereo not given)	CCT chaperon mod -93.9
O=C(NCCc1nc2ccccc2[nH]1)C1CCC(=O)N(CCc2cccc(F)c2)C1 (stereo not given)	none
CC1COC(C)(CC(=O)NN2C(=O)c3ccccc3C2=O)O1 (stereo not given)	none
COc1ccc(OC)c(NS(=O)(=O)c2ccc(N3CCCC3=O)cc2)c1	pAkt inh -115%
Cc1cc(C(=O)CSc2nc3ccccc3c(=O)n2C)c(C)n1Cc1ccc2c(c1)OCO2	pAkt inh -109%
COc1cc2[nH]c(=S)nc(NCc3cccc(Cl)c3)c2cc1OC	Six1-Eya2 blk inconclusive (no result: CtBP-E1A blk)
CC(C)COC(=S)Nc1ccccc1	pAkt inh -108%
CCOC(=O)C1=C(C)N=c2s/c(=C/c3cccc([N+](=O)[O-])c3O)c(=O)n2C1c1cc(OC)c(OC)c(OC)c1 (stereo not given)	Six1-Eya2 blk -70, CtBP-E1A blk -80
COCCn1c(SCc2nc3sc(C(=O)OC)c(C)c3c(=O)[nH]2)nc2ccccc21	none
Cc1cccc(-c2nc3ccccc3c(=O)n2NC(=O)/C=C/c2ccc([N+](=O)[O-])cc2)c1	CtBP-E1A blk -81
CC(C)(C)OC(=O)N[C@H](Cc1ccccc1)C(=O)N1CCC[C@@H]1C(=O)O	none (no result: CtBP-E1A blk)
Nc1c(Cl)ncnc1N/N=C/c1ccnc2ccccc12	none
CCOc1ccc(N2CC(C(=O)NCCc3ccc(OC)c(OC)c3)CC2=O)cc1 (stereo not given)	pAkt inh -106.7%
CCCOc1ccc(Br)cc1/C=N/NC(=O)c1cc(OC)c(OC)c(OC)c1	none
COc1cccc(CN2CCNC(=O)C2CC(=O)NCC2CCOCC2)c1 (stereo not given)	none
Cc1ccc(NC(=O)CN(C)C(=O)c2cccnc2Nc2cccc(C(F)(F)F)c2)cc1	none
CC1CCCCN1CCNC(=O)C1CCCN(S(=O)(=O)c2cccc3nsnc23)C1 (stereo not given)	none
CC(NC(=O)c1ccc(S(=O)(=O)N(C)C)cc1)c1ccccc1 (stereo not given)	pAkt inh -90%
Cc1cc(C)n(CCC(=O)N/N=C/c2ccc(O)cc2)n1	none
O=C(O)CCn1c(SCCc2ccccc2)nc2ccccc21	none
CCOC(=O)/C(C#N)=C/c1ccc(OCC(=O)Nc2cc(C)ccc2C)c(OC)c1	pAkt inh -82%
Cc1ccc(CNc2cnn(C34CC5CC(CC(C5)C3)C4)c(=O)c2Cl)cc1	none
CCCCn1c(N)c(N(CC(C)C)C(=O)c2cc(-c3ccncc3)nc3ccccc23)c(=O)[nH]c1=O	none
CC(c1cccs1)N(Cc1ccco1)C(=S)Nc1ccc(F)c(Cl)c1 (stereo not given)	CCT chaperon mod -58.7
O=C(Nc1ccccc1C(F)(F)F)c1ncn[nH]1	Six1-Eya2 blk -73.6, CtBP-E1A blk -87.9
O=C(Nc1cccc(S(=O)(=O)N2CCOCC2)c1)C1CCCCN1S(=O)(=O)c1ccccc1 (stereo not given)	Six1-Eya2 blk inconclusive, CtBP-E1A blk inconclusive
COc1ccc(C(=O)N/N=C/c2cc(Br)ccc2O)cc1OC	Six1-Eya2 blk -68, CtBP-E1A blk -91
COC(=O)c1c(Cl)c2n3ccccc3c(C)c(-c3ccccc3)c-2c1C(=O)OC	Six1-Eya2 blk -68, CtBP-E1A blk inconclusive
O=C(C[C@H]1C[C@@H]2c3cc(NC(=O)c4ccc5c(c4)OCO5)ccc3O[C@@H]2[C@H](CO)O1)NCc1cc(F)ccc1F	Six1-Eya2 blk -69.6, CtBP-E1A blk -67.3
S=C1NC[C@H](CC2CCCCC2)N1CCCCC1CCCCC1	none
COc1cc(/C=C2\SC(c3ccccc3)=NC2=O)cc(Cl)c1O	CCT chaperon mod -42.8
Cc1cc(N)n(-c2ncnc3scc(-c4ccc(Cl)cc4)c23)n1	pAkt inh -82%
COc1cccc(CNS(=O)(=O)c2ccc3c(c2)oc(=O)n3C)c1	none
O=C(CN(Cc1ccco1)C(=O)CNS(=O)(=O)c1ccccc1)NCc1ccccc1	pAkt inh -120.1%
Cc1c(O)ccc(C(=O)CN2CCN(Cc3ccccc3)CC2)c1O	CCT chaperon mod -56 (no result: CtBP-E1A blk, pAkt inh)
COc1cc(C2C(C(=O)c3ccc(C)o3)=C(O)C(=O)N2c2cc(C)on2)cc(Br)c1O (stereo not given)	none
COc1ccc(C(=O)Nn2c(SCC(=O)N3CCC(C)CC3)nc3ccccc3c2=O)cc1	Six1-Eya2 blk inconclusive, CtBP-E1A blk -71
O=c1cc(-c2ccc(O)c(-c3c(O)cc(O)c4c(=O)cc(-c5ccc(O)cc5)oc34)c2)oc2cc(O)cc(O)c12	CtBP-E1A blk -68
Cc1ccc(CON=C2CCN(c3ncc(C(F)(F)F)cc3Cl)CC2)cc1	pAkt inh -111.6%
Cc1cc(N2CCOCC2)nc(SCc2ccc(Cl)cc2Cl)n1	pAkt inh -110%

Screens deposited in PubChem BioAssay by National Center for Advancing Translational Sciences (NCATS).
